TTR transcr act: increases transthyretin transcription; hit rate 1.3% among 92,000; activation, % at 16.7 µM; SH-SY5Y TTR promoter Gaussia luciferase, luminescence; 100% = recombinant luciferase protein wells; AID 1117267;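 active = activation above the mean of all tested compounds plus 3 SD, cut at about 9.5% in these data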;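 note: cells exposed to compounds for one day before reading; 0% = median of all test compound wells on the plate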
* = called active by the depositor. The entries come from a sample that favours hits as a whole.

SMILES	TTR transcr act
COC(=O)[C@]12C[C@H](CC(=O)NCCCCc3ccccc3)C(=O)N(CCc3ccc(OC)c(OC)c3)C1=C[C@H](C(C)C)O[C@@H]2C1CC1	-2.4
CCC[C@H]1[C@@H](NCc2cccs2)CC[C@@]23CCCN2C(=O)CCC[C@@H]13	1.9
COc1ccc(-c2cc(=O)c3c(OC)c(OC)c(OC)c(OC)c3o2)cc1	-2.6
COc1ccc(Nc2nc3[nH]c(=O)cc(O)c3s2)cc1	1.6
COc1cc(/C=C(\C#N)C(=O)NC(C)C)cc(Cl)c1O	-0.2
CCOc1ccc(-n2c(SCC(N)=O)nc3c([nH]c4ccccc43)c2=O)cc1	11.9*
O=S1(=O)c2ccc(N3CC[C@H](O)C3)cc2O[C@H]2CCN1C2	4.1
CCC(C)(C)n1nnnc1C(c1ccc(C)cc1)N1CCN(C(=O)c2ccco2)CC1 (centres undefined)	0.5
Oc1ccc(/C=N/NC(=S)Nc2cccnc2)cc1O	-1.8
O=C(NCc1ccc2c(c1)OCO2)C1CCN(S(=O)(=O)N2CCCCC2)CC1	0.3
COC(=O)C1CN(Cc2ccc(OC)cc2)CCS(=O)(=O)N1Cc1cn(Cc2ccc(Cl)cc2)nn1 (centres undefined)	-0.6
C#CCSc1nnc(-c2ccc([N+](=O)[O-])cc2)o1	0.8
COc1ccc(C2c3c(ccc4ccccc34)Oc3ncn4nc(CO/N=C/c5ccccc5)nc4c32)cc1 (centres undefined)	11.9*
CCN(CC(=O)Nc1ccccc1C(F)(F)F)C(=O)CCc1c(C)[nH]c(=O)c(C#N)c1C	1.1
O=C(NCCCNC(=O)c1cccs1)c1cccs1	-2.1
O=C(c1ccc2c(=O)n(-c3ccccc3)c(=S)[nH]c2c1)N1CCCCC1	-0.1
COc1ccc(Cc2nc3ccc(C(=O)N4CCCC4)cc3o2)cc1	-1.1
FC(F)(F)c1ccccc1Cn1ccc2ccc(-c3ccc4ccn(Cc5ccccc5)c4c3)cc21	-1.7
CC(=O)c1ccn(S(=O)(=O)c2ccc(Cl)cc2)c1	1.9
O=C(Nc1ccc(N2C(=O)[C@@H]3[C@H](C2=O)[C@@H]2C=C[C@H]3C2)c(Cl)c1)c1ccccn1	-1.5
Nc1ccccc1SCC(=O)Nc1cccc2ccccc12	-1.0
Cc1ccc(NC(=O)C(=O)N2CCCC2)cc1Cl	0.7
C[C@@H]1CCCCCCCCC(=O)OCCN(C(=O)OC(C)(C)C)[C@H](C)CCCCCCCCC(=O)OCCN(C(=O)OC(C)(C)C)[C@H](C)CCCCCCCCC(=O)OCCN(C(=O)OC(C)(C)C)[C@H](C)CCCCCCCCC(=O)OCCN1C(=O)OC(C)(C)C	19.0*
COC(=O)[C@@]1(OC(C)=O)CC(OC(C)=O)[C@H](OC(C)=O)[C@H](OC(C)=O)C1Br (some centres undefined)	1.0
CCC[C@H]1[C@@H](OC(=O)Oc2ccc([N+](=O)[O-])cc2)CC[C@@]23CCCN2C(=O)CCC[C@@H]13	-1.7
SMILES	TTR transcr act
C[C@H]1[C@@H](OC(=O)NCc2cccnc2)CC[C@@]23CCCN2C(=O)CCC[C@@H]13	0.1
O=[N+]([O-])c1cccc2c(S(=O)(=O)N3CCOCC3)cccc12	-0.6
CCC(c1nnc(SCC(=O)Nc2nnc(-c3ccccc3)o2)n1Cc1ccccc1)N(C)C (centres undefined)	28.3*
CCCCN1C(=O)c2ccccc2NC1c1ccc(OC)c(COc2ccc(NC(C)=O)cc2)c1 (centres undefined)	-1.0
O=C(NCCCNC(=O)c1cnccn1)c1ccc(Cl)cc1	4.4
CC(C)(C)c1cc(C(=O)Nc2ccc(F)cc2)n(Cc2ccc(F)cc2)n1	-1.7
C=CCN(c1ccccc1)S(=O)(=O)c1cccc2cccnc12	1.3
O=C(N1CCc2ccccc2C1)n1cc(C(O)(c2ccccc2)c2ccccc2)nn1	-1.1
CCCN1CNc2c(c(=O)[nH]c(=S)n2CCc2c(Cl)cccc2Cl)C1	-0.4
CNCCCNC(=O)c1ccc(/C=N/O)nc1	-1.4
COc1ccc(C(=O)N2CCN(C)C(C)C2)cc1OC1CCN(C(C)=O)CC1 (centres undefined)	-0.3
CCn1cnc2c1c(=O)n(CC(=O)Nc1ccc3c(c1)OC(F)(F)O3)c(=O)n2Cc1ccccc1	-0.5
C[C@]12C(=O)N(c3ccccc3)C(=O)N1[C@H]1c3ccccc3OC[C@@H]1[C@H]2c1ccccc1	10.7*
O=C(COC(=O)c1cc2ccccc2cc1O)NC(=O)NCc1ccco1	-0.7
COc1cc(NC(=O)c2ccc3c(c2)OCO3)ccc1NC(=O)C(C)C	21.2*
Cc1ccccc1C(=O)NC1CCCCN(Cc2cccc(Cl)c2)C1=O (centres undefined)	-1.1
CN(C)CCCNC(=O)c1cc2sc3ccccc3c2s1	1.5
Cn1c(O)c(N=NC(=N)N)c2ccccc21	17.3*
COc1ccccc1OCCSc1nc2ccccc2n1CC(O)CO (centres undefined)	-0.6
O=C(CCC(=O)N/N=C/c1ccco1)N/N=C/c1ccco1	-1.1
CNC[C@H]1Oc2ccc(NC(=O)Cc3cn(C)c4ccccc34)cc2CC(=O)N([C@@H](C)CO)C[C@H]1C	14.9*
Cc1cccc(-c2noc(-c3ccoc3C)n2)c1	3.4
Cc1cc(C)cc([C@H]2C[C@]34CN(Cc5ccccc5)S(=O)(=O)[C@H]3C[C@H]2O4)c1	-1.5
CCOc1cc2c(cc1OCC)C(C(=O)O)C(c1cc(OC)c(OC)c(OC)c1)N(C)C2=O (centres undefined)	11.6*
O=C(Nc1ccccc1N1CCN(C(=O)c2ccc(Cl)cc2)CC1)c1ccc2c(c1)OCO2	10.1*
SMILES	TTR transcr act
CC(C)Oc1cccc(-c2csc(N3CCC(C(N)=O)CC3)n2)c1	3.2
Cc1cc(C)c2c(N)c(C(=O)c3ccccc3Cl)sc2n1	1.4
O=S1(=O)N[C@H](Cc2ccccc2)COc2cccc(F)c21	-1.4
O=C(CCN1CCOCC1)Nc1cc(C(=O)Nc2ccccc2F)ccc1N1CC2CC(C1)c1cccc(=O)n1C2 (centres undefined)	0.5
Cc1cc(NC(=O)CCOc2ccc(F)cc2)no1	3.5
C=C1[C@@H](CCO)N(S(=O)C(C)(C)C)C[C@@H]1C (some centres undefined)	2.1
CCCN1CNc2c(c(=O)[nH]c(=S)n2CCc2cccc(Cl)c2Cl)C1	2.0
O=C(COc1ccc(S(=O)(=O)N2CCCC2)cc1Cl)NCc1ccc2c(c1)OCO2	13.5*
C/C(=N\NC(=O)c1ccccn1)c1ccc(Cl)cc1	-1.6
COC(=O)[C@@]1(C)[C@H]2C(=O)N(Cc3ccccc3)C(=O)[C@H]2[C@H]2CN(C)C(=NC3CCCCC3)N21	4.6
CCOC(=O)N1CCN(C(=O)C[C@H]2C[C@@]3(C(=O)OC)C(=C[C@H](C(C)C)O[C@@H]3C3CC3)N(Cc3ccc(Cl)cc3Cl)C2=O)CC1	-1.1
COc1ccccc1-c1nnc(SCC(=O)Nc2cccnc2Cl)n1C	-0.5
CNC(=S)N(Cc1ccco1)Cc1cc2cc3c(cc2[nH]c1=O)OCCO3	-2.2
COc1ccc(NC(=O)C(NC(=O)CNC(C)=O)c2ccc(C)cc2)cc1 (centres undefined)	29.4*
CCOC(=O)C1CCCN1C(=O)C1(NC(C)=O)CCCC1 (centres undefined)	4.8
CCCCn1nnnc1C1(C)CCC(=O)N1CCc1ccccc1F (centres undefined)	-0.2
CCOc1ccc(NC(=O)C2CCCN(C(=O)NCc3ccccc3)C2)cc1 (centres undefined)	11.4*
Cc1cc([N+](=O)[O-])cc2c1NC(=O)C2(O)N1CCOCC1 (centres undefined)	0.8
CCn1c(=O)[nH]n(C/C(C)=C\c2c[n+](Cc3ccc4c(c3)OCO4)c(N)[nH]2)c1=O	0.5
COc1cccc(C2CC(=O)Nc3cc(OC)c(OC)c(OC)c32)c1OC (centres undefined)	15.6*

Compound activity as filed in PubChem BioAssay.
